# Measurements published in PubChem BioAssay (NCI).
# This is part of a sample that, as a whole, favours compounds with a hit. Of some 83,000 tested, about 20% had one in any assay.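 Plates (96-well) were seeded with cells, treated with compound at one concentration, and incubated for 48 hours before percent growth was determined.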 Active and inactive are the calls of the source. The calls were made as follows: active = growth percent below 10; inactive = the rest.
# Test system: OVCAR-5 ovarian
# Test: NCI-60 one-dose screen, 48 h (100 = growth as untreated, 0 = no growth, -100 = all killed)
# Details: 10 µM unless noted
row,SMILES,growth
1,O=C(Nc1cccnc1Nc1ccc(Cl)cc1)c1cn(Cc2cccc(Oc3ccccc3)c2)nn1,101% (inactive)
2,C1CCC(N2CN3c4nonc4N4CN(C5CCCCC5)CN5c6nonc6N(C2)C3C45)CC1 (configuration not stated),102% (inactive)
3,N#Cc1c(-c2ccc(Br)cc2)nc2c(N=Nc3ccc(S(N)(=O)=O)cc3)c(N)nn2c1N,72.3% (inactive)
4,COc1cc(/C=C/C(=O)c2cc(OC)c(OC)c(OC)c2)ccc1Oc1nc2c(c(=O)n(C)c(=O)n2C)n1C,5.82% (active)
5,CC1(/C=C/c2ccc(-c3ccccc3)cc2)CCn2cnc3ncnc(c32)N1O (configuration not stated),47.9% (inactive)
6,CCCc1cc(=O)oc2c(C(=O)CC(C)C)c(O)c(CC=C(C)C)c(O)c12,53.8% (inactive)
7,CS(=O)(=O)Nc1cc(-c2ccc3ncnc(Nc4ccc(OCc5ccccn5)c(Cl)c4)c3c2)cnc1Cl,12.5% (inactive)
8,CCN1CCN(CCNc2nccc(-c3c(-c4ccc(F)c(O)c4)nc4occn34)n2)S1(=O)=O,102% (inactive)
9,COc1ccc(C2[C@@H](Cl)C(=O)N2c2cc(OC)c(OC)c(OC)c2)cc1Cl (some centres not stated),64.4% (inactive)
10,CN1CCN(Cc2ccc(NC(=O)c3cncc(C#Cc4cnc(N)cc4C#N)c3)cc2C(F)(F)F)CC1,15.8% (inactive)
11,CN(C)c1ccc([C@@H](C(=O)Nc2cccc([N+](=O)[O-])c2)N(C(=O)c2cc3ccccc3[nH]2)c2cccc([N+](=O)[O-])c2)cc1,94.7% (inactive)
12,c1cc(OCCN2CCCCC2)ccc1CNc1ccc2nc(CCC3CCCCC3)[nH]c2c1,60.2% (inactive)
